These results are taken from PubChem BioAssay (NCI).

Test systems include HCT-15 colon; HT29 colon; SNB-75 CNS; SNB-19 CNS; U251 CNS; PC-3 prostate; SK-MEL-5 melanoma; UACC-62 melanoma; LOX IMVI melanoma; SK-MEL-2 melanoma; EKVX NSCLC; SN12C renal; UO-31 renal; TK-10 renal; ACHN renal; CAKI-1 renal; A498 renal; CCRF-CEM leukemia; SK-MEL-28 melanoma; MOLT-4 leukemia.
What all share (assay): NCI-60 one-dose screen, 48 h (100 = growth as untreated, 0 = no growth, -100 = all killed)
Settings in all cases: 10 µM

The panel holds about 83,000 compounds, 20% with a hit somewhere; the sample as a whole holds those more often.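 Percent growth is the endpoint: 0 to 100 indicates growth inhibition (40 means 60% inhibition), 0 means no net growth, and negative values indicate cell death.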 Values without a mark were called inactive. Calls of active or inactive are those of the source. How the source made its calls: active means growth percent below 10; inactive means the rest.

As to `Cc1cc2c(c(O)c1Br)-c1ncoc1C(=O)[C@]1(C)CC[C@H](C(C)C)[C@H]21`, the growth is 7.31% (active) in the assay with HCT-15 colon; 5.42% (active) in the assay on HT29 colon; 59.6% in the assay with SNB-75 CNS; 45% with SNB-19 CNS; 26.7% in the assay with U251 CNS; 9.6% (active) in the assay on PC-3 prostate. In addition, the growth in the assay on SK-MEL-5 melanoma was -29.9% (active); in the assay with UACC-62 melanoma, 33.1%; with LOX IMVI melanoma, 35.6%; with SK-MEL-2 melanoma it was 4.52% (active); in the assay on EKVX NSCLC it was 46.7%; with SN12C renal, 54.5%. Moreover, the growth is 50.3% in the assay on UO-31 renal; 68.8% with TK-10 renal; 52.2% in the assay on ACHN renal; 55.4% in the assay on CAKI-1 renal; 104% in the assay on A498 renal; 14.2% with CCRF-CEM leukemia.

As for `COc1ccc(C(=O)Nc2sc3c(c2C#N)CCC(=O)C3)cc1C(F)(F)F`, the growth with HCT-15 colon was -69.8% (active); in the assay with HT29 colon, -31.4% (active); with SNB-75 CNS it was -15.2% (active); in the assay on SNB-19 CNS, -5.9% (active); with U251 CNS it was 3.33% (active); with PC-3 prostate, 8.45% (active). Moreover, the growth with SK-MEL-5 melanoma is -92.2% (active); with UACC-62 melanoma, -25.5% (active); with LOX IMVI melanoma, -15% (active); in the assay with SK-MEL-28 melanoma, -12.6% (active); with SK-MEL-2 melanoma, -17.6% (active); with EKVX NSCLC, -0.293% (active). Besides, the growth in the assay on UO-31 renal was -18.2% (active); with TK-10 renal, 15.1%; with ACHN renal, -29.9% (active); with CAKI-1 renal, -28.1% (active); with A498 renal it was 63.3%; in the assay on CCRF-CEM leukemia it was 5.05% (active). In the assay with MOLT-4 leukemia, the growth was 3.42% (active).

Regarding `O=C1CCC(N2Cc3cc(NC(=O)COc4ccccc4)ccc3C2=O)C(=O)N1` (centres undefined), the growth with HCT-15 colon was 25.4%; in the assay with HT29 colon, 79.5%; with SNB-75 CNS it was 46.4%; in the assay on SNB-19 CNS, 66.7%; in the assay on U251 CNS it was 86.8%; in the assay on PC-3 prostate, 37.7%. The growth was 74.2% in the assay on SK-MEL-5 melanoma; 84.4% in the assay on UACC-62 melanoma; 108% in the assay on LOX IMVI melanoma; 95.9% in the assay with SK-MEL-28 melanoma; 98.3% in the assay with SK-MEL-2 melanoma; 73.6% in the assay with SN12C renal. Also, the growth in the assay on UO-31 renal was 28.5%; in the assay on TK-10 renal, 66%; with ACHN renal, 91.9%; in the assay on CAKI-1 renal, 92.3%; with A498 renal, 75.1%; with CCRF-CEM leukemia, 22.7%. Moreover, the growth in the assay on MOLT-4 leukemia was 11.5%.

Consider `O=C(CSc1nnc(-c2c[nH]c3ccccc23)n1-c1ccccc1)c1ccccc1`, for which the growth was 79.4% in the assay on HCT-15 colon; 47.9% in the assay with HT29 colon; 100% with SNB-75 CNS; 19.2% in the assay with SNB-19 CNS; 10.8% with U251 CNS; 65.8% in the assay with PC-3 prostate. Also, the growth with SK-MEL-5 melanoma was 90.7%; with UACC-62 melanoma, 73.4%; in the assay with LOX IMVI melanoma it was 29.2%; with SK-MEL-28 melanoma it was 100%; in the assay on SK-MEL-2 melanoma, 91.9%; with SN12C renal, 44.7%. Further, the growth with UO-31 renal is 55.5%; with TK-10 renal, 72%; in the assay on ACHN renal it was 60.5%; with CAKI-1 renal, 53.2%; with A498 renal it was 106%; in the assay with CCRF-CEM leukemia, 91.4%. Also, the growth with MOLT-4 leukemia is 90.6%.

In the case of `N[C@@H](CSSC[C@H](N)C(=O)Nc1ccc(OCC2CCCC2)cc1)C(=O)Nc1ccc(OCC2CCCC2)cc1`, the growth with HCT-15 colon was -76.9% (active); with HT29 colon, -93.3% (active); in the assay on SNB-75 CNS, -96.3% (active); in the assay on SNB-19 CNS, -95.6% (active); in the assay with U251 CNS it was -86.6% (active); in the assay on PC-3 prostate it was -87.3% (active). The growth in the assay with SK-MEL-5 melanoma is -100% (active); in the assay on UACC-62 melanoma, -99.7% (active); in the assay on LOX IMVI melanoma, -96.1% (active); in the assay with SK-MEL-28 melanoma, -99% (active); in the assay with SK-MEL-2 melanoma, -93% (active); with SN12C renal, -98.5% (active). In addition, the growth in the assay with UO-31 renal is -100% (active); with TK-10 renal, -95.5% (active); with ACHN renal it was -100% (active); with CAKI-1 renal it was -99.1% (active); in the assay with A498 renal, -85.4% (active); in the assay on CCRF-CEM leukemia it was -60.5% (active).

Take `COc1cc(C2CC(c3ccccc3)=Nc3c(N)nc(N)nc3N2)ccc1Oc1nc(Nc2ccc(F)cc2)nc(N(C)C)n1` (centres undefined): the growth is 20.8% in the assay on HCT-15 colon; 24.7% with HT29 colon; 61% in the assay with SNB-75 CNS; 62.2% in the assay with SNB-19 CNS; 56.3% in the assay with U251 CNS; 40.7% in the assay with PC-3 prostate. Also, the growth in the assay with SK-MEL-5 melanoma was -97.8% (active); with UACC-62 melanoma, 48.5%; in the assay with LOX IMVI melanoma, 23.2%; in the assay on SK-MEL-2 melanoma, 54.5%; with EKVX NSCLC, 50.2%; in the assay on SN12C renal it was 64.6%. Also, the growth in the assay with UO-31 renal was 46.6%; in the assay on TK-10 renal, 82.6%; in the assay on ACHN renal, 38.5%; with CAKI-1 renal, 39.3%; in the assay with A498 renal, 94.4%; in the assay with CCRF-CEM leukemia, 25.4%. For the same compound, in the assay with MOLT-4 leukemia, the growth is 1.45% (active).

Take `N#Cc1c(NC(=O)c2ccc(C(F)(F)F)cc2)sc2c1CCC(=O)C2`: the growth was -66.1% (active) in the assay on HCT-15 colon; 8.13% (active) in the assay on HT29 colon; -44.9% (active) in the assay on SNB-75 CNS; -42.2% (active) in the assay on SNB-19 CNS; -66.3% (active) in the assay on U251 CNS; -9.55% (active) in the assay with PC-3 prostate. For the same compound, the growth with SK-MEL-5 melanoma is -97.7% (active); with UACC-62 melanoma, -82.7% (active); with LOX IMVI melanoma, -86.8% (active); in the assay with SK-MEL-28 melanoma, -88.2% (active); in the assay on SK-MEL-2 melanoma, -57.9% (active); in the assay on SN12C renal, -31.9% (active). The growth is -99.9% (active) with UO-31 renal; -53.7% (active) in the assay with TK-10 renal; -100% (active) in the assay on ACHN renal; -21.7% (active) in the assay with CAKI-1 renal; 2.58% (active) in the assay on A498 renal; 7.92% (active) in the assay with CCRF-CEM leukemia. The growth with MOLT-4 leukemia is 9.79% (active).

Take `O=c1cc(-c2ccccc2)oc2cc(OCCCNCc3ccccc3)cc(O)c12`: the growth was -67.1% (active) in the assay on HCT-15 colon; -59.7% (active) with HT29 colon; 23.9% with SNB-75 CNS; 48.2% in the assay with SNB-19 CNS; -79.8% (active) in the assay on U251 CNS; -0.767% (active) in the assay with PC-3 prostate. The growth in the assay with SK-MEL-5 melanoma was -99.6% (active); with UACC-62 melanoma, -55.7% (active); in the assay with LOX IMVI melanoma, -97.8% (active); in the assay with SK-MEL-28 melanoma, -88.8% (active); in the assay with SK-MEL-2 melanoma, -81.4% (active); with UO-31 renal, -9.86% (active). For the same compound, the growth was 37.3% with TK-10 renal; 3.03% (active) in the assay on ACHN renal; -24% (active) in the assay on CAKI-1 renal; -14.5% (active) in the assay on A498 renal; 10.1% with CCRF-CEM leukemia; -13% (active) in the assay on MOLT-4 leukemia.
